Measurements from the supplement of paper PMC10338343.
± gives the standard deviation. The full ranking holds about 8,200 sequences; the median of “pre-steady-state target cleavage rate” is about 0.024, and the highest 2% start at about 1.3. Shown is part of a subset that was picked to be rich in the highest values.

Tested on: MIWI (PIWIL1) piRISC loaded with L1MC piRNA (30 nt)
Test: pre-steady-state target cleavage rate (min^-1); MIWI and MILI are mouse PIWI proteins and EfPiwi is from a freshwater sponge; tags in brackets are library labels; higher = faster piRNA-guided slicing of the target
Settings: guide: L1MC piRNA 5'p-UAACUAAAUACUAUGCAAGCUGUAGGUCCU
Procedure: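 Cleave-'n-Seq: a library of target RNAs (target site embedded in constant flanks, ACAGCATTCCGCGTTAGTGATATCCG... 5' flank; DNA-blocked outside the site) at 0.1 nM was incubated with 1 nM active mouse MILI or MIWI piRISC (synthetic 5'-monophosphorylated piRNA guide) with or without 500 nM mouse GTSF1 at 33 °C for 1 min to 16 h. Uncleaved targets were sequenced and normalised to non-target controls, and the pooled three trials were fitted to a burst-and-steady-state model to give the pre-steady-state cleavage rate (min^-1; k3 is constrained to at most 1e-4). Sequence is the target site only; target names encode pairing extent (gX:gY) and contiguous / 1-mismatch / 2-mismatch / bulge geometry. Fits with R² ≤ 0 are excluded.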

[1] = auxiliary factor: 500 nM mouse GTSF1
[2] = auxiliary factor: none (no GTSF1)

## UCCUGCUACAGCUUGCAUAGUAUAAUGUAA
[1]
  pre-steady-state target cleavage rate: 0.188 ± 0.038

## UCCUGGUACACCUUGCAUAGUAUAUAGUUA
[1]
  pre-steady-state target cleavage rate: 0.555 ± 0.09
[2]
  pre-steady-state target cleavage rate: 0.00685 ± 0.0027

## AGGAGCUACAGCUUGCUUAGUAUUUAGUUA
[1]
  pre-steady-state target cleavage rate: 1.3 ± 0.061
[2]
  pre-steady-state target cleavage rate: 0.0523 ± 0.011

## UGGAUCCUACAGCUUGCAUAGUAUUUAGUUA
[1]
  pre-steady-state target cleavage rate: 1.37 ± 0.071
[2]
  pre-steady-state target cleavage rate: 0.0869 ± 0.014

## UGGACCUACAGCUUCCAUAGUAAUUAGUUA
[1]
  pre-steady-state target cleavage rate: 0.0113 ± 0.0031

## UCCUCCAACAGCUUGCAAAGUAUUUAGUUA
[1]
  pre-steady-state target cleavage rate: 1.16 ± 0.043
[2]
  pre-steady-state target cleavage rate: 0.0397 ± 0.0099

## AGGACCUACAGCUGUGCAUAGUAUUUAGUUA
[1]
  pre-steady-state target cleavage rate: 1.29 ± 0.063
[2]
  pre-steady-state target cleavage rate: 0.0583 ± 0.012

## UCGACCAACAGCUUGCAUAGUAUUUAGUAA
[1]
  pre-steady-state target cleavage rate: 1.2 ± 0.065
[2]
  pre-steady-state target cleavage rate: 0.0413 ± 0.0084

## UCCUGGAUGUCGAUGCAUAGUAUUUAGUGA
[1]
  pre-steady-state target cleavage rate: 0.0103 ± 0.0037

## UGGACCUACAGCAAGCAUAGUAUUUAGUAA
[1]
  pre-steady-state target cleavage rate: 0.898 ± 0.11
[2]
  pre-steady-state target cleavage rate: 0.0053 ± 0.0019

## UCCUGGAAGUCCUUGCAUAGUAUUUAGUUA
[1]
  pre-steady-state target cleavage rate: 0.175 ± 0.02
[2]
  pre-steady-state target cleavage rate: 0.0104 ± 0.0031

## UCCUGGAUGUCGUUGCAUAGUAUUUAGGUUA
[1]
  pre-steady-state target cleavage rate: 0.00749 ± 0.0034

## UCCACCAACAGCUUGCAUAGUAUUUAGUAA
[1]
  pre-steady-state target cleavage rate: 0.644 ± 0.039
[2]
  pre-steady-state target cleavage rate: 0.0342 ± 0.0071

## UCCUCGUACAGCUUGCAUAGUAUUUAGAAA
[1]
  pre-steady-state target cleavage rate: 0.363 ± 0.029
[2]
  pre-steady-state target cleavage rate: 0.00538 ± 0.0021

## UGGACCUACAAGCUUGCAUAGUAUUUAGUUA
[1]
  pre-steady-state target cleavage rate: 1.03 ± 0.058
[2]
  pre-steady-state target cleavage rate: 0.0528 ± 0.0098

## UCCUGGAUCAGGAAGCAUAGUAUUUAGUUA
[1]
  pre-steady-state target cleavage rate: 0.00993 ± 0.0028

## UCCUGCUACAACUUGCAUAGUAUUUAGUUA
[1]
  pre-steady-state target cleavage rate: 0.679 ± 0.044
[2]
  pre-steady-state target cleavage rate: 0.0522 ± 0.0072

## UCCUGGAACAGUUGCAUAGUAUUUAGUUA
[1]
  pre-steady-state target cleavage rate: 0.337 ± 0.022
[2]
  pre-steady-state target cleavage rate: 0.00545 ± 0.0021

## UGGACCUACAGCUUGCAAAGUAUUUAGUAA
[1]
  pre-steady-state target cleavage rate: 1.13 ± 0.074
[2]
  pre-steady-state target cleavage rate: 0.0219 ± 0.006

## UCCUCCUCAGCUUGCAUAGUAUUUAGUUA
[1]
  pre-steady-state target cleavage rate: 1.05 ± 0.027
[2]
  pre-steady-state target cleavage rate: 0.0482 ± 0.009

## UCCUGGAACAGCUUGCUAUGUAUUUAGUUA
[1]
  pre-steady-state target cleavage rate: 0.0729 ± 0.011
[2]
  pre-steady-state target cleavage rate: 0.00814 ± 0.0024

## UGGACCUACGCUUGCAUAGUAUUUAGUUA
[1]
  pre-steady-state target cleavage rate: 1.4 ± 0.081
[2]
  pre-steady-state target cleavage rate: 0.046 ± 0.008

## UCCACCUACAGCUUGCAUAGUUUUUACUUA
[1]
  pre-steady-state target cleavage rate: 0.173 ± 0.03
[2]
  pre-steady-state target cleavage rate: 0.0106 ± 0.0026

## UCCACCUACUGCUUGCAUAGUAUUUAGUUA
[1]
  pre-steady-state target cleavage rate: 0.697 ± 0.027
[2]
  pre-steady-state target cleavage rate: 0.0467 ± 0.0067

## UCGAACCUACAGCUUGCAUAGUAUUUAGUUA
[1]
  pre-steady-state target cleavage rate: 1.37 ± 0.046
[2]
  pre-steady-state target cleavage rate: 0.0781 ± 0.016

## UCCACCUACACCUUGCAUAGUAUUUACAAA
[1]
  pre-steady-state target cleavage rate: 0.309 ± 0.053
[2]
  pre-steady-state target cleavage rate: 0.00355 ± 0.0022

## UGGAGGAACAGCUUGCAUAGUAUUUAGUUA
[1]
  pre-steady-state target cleavage rate: 1.26 ± 0.049
[2]
  pre-steady-state target cleavage rate: 0.0795 ± 0.015

## UCCUCUCUACAGCUUGCAUAGUAUUUAGUUA
[1]
  pre-steady-state target cleavage rate: 0.797 ± 0.038
[2]
  pre-steady-state target cleavage rate: 0.0529 ± 0.0081

## UCCUCCUACAGCGUGCAUAGUAUUUAGUUA
[1]
  pre-steady-state target cleavage rate: 1.4 ± 0.042
[2]
  pre-steady-state target cleavage rate: 0.0379 ± 0.0072

## UCCUGCUACAGCUUGGUAAGUAUUUAGUUA
[1]
  pre-steady-state target cleavage rate: 0.0624 ± 0.011

## UCGACCUACACGCUUGCAUAGUAUUUAGUUA
[1]
  pre-steady-state target cleavage rate: 1.23 ± 0.063
[2]
  pre-steady-state target cleavage rate: 0.0454 ± 0.0074

## UCCUCGAUCAGCUUGCAUAGUAUUUAGAAA
[1]
  pre-steady-state target cleavage rate: 0.422 ± 0.044
[2]
  pre-steady-state target cleavage rate: 0.00569 ± 0.0022

## UCGACCAACAGCUUCCAUAGUAUUUAGUUA
[1]
  pre-steady-state target cleavage rate: 0.0723 ± 0.016
[2]
  pre-steady-state target cleavage rate: 0.0035 ± 0.0011

## AGGCCUACAGCUUGCAUAGUAUUUAGUUA
[1]
  pre-steady-state target cleavage rate: 1.41 ± 0.075
[2]
  pre-steady-state target cleavage rate: 0.107 ± 0.019

## UCCUGGUACAGGAAGCAUAGUAUUUAGUAA
[1]
  pre-steady-state target cleavage rate: 0.0592 ± 0.011

## UGGACCUACAGCUUGCUAGUAUUUAGUUA
[1]
  pre-steady-state target cleavage rate: 0.0515 ± 0.013
[2]
  pre-steady-state target cleavage rate: 0.00386 ± 0.0022

## AGGACCAACAGCUUGCAUAGUAUUUAGUUA
[1]
  pre-steady-state target cleavage rate: 1.4 ± 0.05
[2]
  pre-steady-state target cleavage rate: 0.122 ± 0.021

## UCGACCUACACCUUGGAUAGUAUUUAGUUA
[1]
  pre-steady-state target cleavage rate: 0.854 ± 0.076
[2]
  pre-steady-state target cleavage rate: 0.0364 ± 0.0044

## UCCUCCUACAGCUGUGCAUAGUAUUUAGUUA
[1]
  pre-steady-state target cleavage rate: 1.18 ± 0.064
[2]
  pre-steady-state target cleavage rate: 0.0204 ± 0.0047

## UCCUGGUACUGCUUGCAUAGUAAUUAGUUA
[1]
  pre-steady-state target cleavage rate: 0.313 ± 0.047
[2]
  pre-steady-state target cleavage rate: 0.0127 ± 0.0034

## UGGACCAACAGCUUGCAUAGUAUUUACUUA
[1]
  pre-steady-state target cleavage rate: 0.299 ± 0.018
[2]
  pre-steady-state target cleavage rate: 0.0367 ± 0.0063

## AGUACCUACAGCUUGCAUAGUAUUUAGUUA
[1]
  pre-steady-state target cleavage rate: 1.23 ± 0.064
[2]
  pre-steady-state target cleavage rate: 0.0796 ± 0.013

## ACGACCUACAGCUUGCAAAGUAUUUAGUUA
[1]
  pre-steady-state target cleavage rate: 1.56 ± 0.057
[2]
  pre-steady-state target cleavage rate: 0.0528 ± 0.011

## UCCUGCUACAGCUUGCAUAUAUUUAGUUA
[1]
  pre-steady-state target cleavage rate: 0.408 ± 0.045
[2]
  pre-steady-state target cleavage rate: 0.00397 ± 0.0033

## UCGACCUACAGCUUGGAUAGUAUUUAGAUA
[1]
  pre-steady-state target cleavage rate: 0.444 ± 0.05
[2]
  pre-steady-state target cleavage rate: 0.0181 ± 0.0047

## UCCUCCAACAGCUUGCAUAGUAUUUAGAUA
[1]
  pre-steady-state target cleavage rate: 0.491 ± 0.042
[2]
  pre-steady-state target cleavage rate: 0.0201 ± 0.0048

## UCCACCUACAGCUUGGAUAGUAUUUUCAAA
[1]
  pre-steady-state target cleavage rate: 0.0295 ± 0.012

## UGGACAUACAGCUUGCAUAGUAUUUAGUUA
[1]
  pre-steady-state target cleavage rate: 1.23 ± 0.05
[2]
  pre-steady-state target cleavage rate: 0.0916 ± 0.014

## AGGACAUACAGCUUGCAUAGUAUUUAGUUA
[1]
  pre-steady-state target cleavage rate: 1.32 ± 0.055
[2]
  pre-steady-state target cleavage rate: 0.0818 ± 0.012

## UCCUGGAUGUCGAUGCAUAGUAUUUGAGUUA
[1]
  pre-steady-state target cleavage rate: 0.0114 ± 0.0044

## UCCACCUAGAGCUUGCUUAGUAUUUAGUUA
[1]
  pre-steady-state target cleavage rate: 0.549 ± 0.044
[2]
  pre-steady-state target cleavage rate: 0.0205 ± 0.0044

## AGGGCCUACAGCUUGCAUAGUAUUUAGUUA
[1]
  pre-steady-state target cleavage rate: 1.39 ± 0.061
[2]
  pre-steady-state target cleavage rate: 0.106 ± 0.023

## UCCUGGAUGUCGAUGCAUAGUAUUUAGUUA [g2:g17:cont:t1A]
[1]
  pre-steady-state target cleavage rate: 0.0169 ± 0.005

## UCCUGGAUGUCGAACGUAUGUAUUUUAGUUA
[1]
  pre-steady-state target cleavage rate: < 0.0001

## AGGACCUUCAGCUUGCAUAGUAUUUUCAAA
[1]
  pre-steady-state target cleavage rate: 0.311 ± 0.038
[2]
  pre-steady-state target cleavage rate: 0.00593 ± 0.0032

## AGGACCCUACAGCUUGCAUAGUAUUUAGUUA
[1]
  pre-steady-state target cleavage rate: 1.24 ± 0.083
[2]
  pre-steady-state target cleavage rate: 0.0716 ± 0.012

## AGGACCUACAGCUUGCAUACAUUUUAGUUA
[1]
  pre-steady-state target cleavage rate: 0.0106 ± 0.0061

## UGGACCUUCAGCUUGCAUAGUAUUUAGUUA
[1]
  pre-steady-state target cleavage rate: 1.45 ± 0.067
[2]
  pre-steady-state target cleavage rate: 0.069 ± 0.011

## UCCACCAACAGCUUGGAUAGUAUUUAGUUA
[1]
  pre-steady-state target cleavage rate: 1.36 ± 0.056
[2]
  pre-steady-state target cleavage rate: 0.0553 ± 0.01

## UGGACCUAGAGCUUGCAUAGUAUUUAGAAA
[1]
  pre-steady-state target cleavage rate: 0.296 ± 0.034
[2]
  pre-steady-state target cleavage rate: 0.0101 ± 0.0034

## UCCUCCUACAGCUUGCUAAGUAUUUAGUAA
[1]
  pre-steady-state target cleavage rate: 0.066 ± 0.012

## AGGACCAACAGCUAGCAUAGUAUUUAGUUA
[1]
  pre-steady-state target cleavage rate: 1.08 ± 0.052
[2]
  pre-steady-state target cleavage rate: 0.038 ± 0.01
